Results published in the supplement of paper PMC9694430.
Values joined by “and” are separate entries in the source; they are usually repeats but may differ in a detail not shown here. Equal values may be shown once.

Legend:
Test in all cases: thermal shift delta Tm vs DMSO control; higher = stronger stabilization (binding)
Conditions in all cases: 12.5 µM; protein concentration 2 µM
LOC_OS01G01410-cb001 = system: LOC_OS01G01410-cb001
How it was run: (§1)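 Rice kinase domain constructs were expressed in E. coli, purified, and tested by differential scanning fluorimetry with compound added in DMSO. Each well of a 96-well plate held 19.5 μl of 2 μM kinase in 100 mM potassium phosphate pH 7.5, 150 mM NaCl, 10% glycerol and 5 × SYPRO Orange, and fluorescence was read from 25°C to 95°C at 0.05°C/s. The melting temperature shift is the mean of triplicates, taken against protein with DMSO alone after Boltzmann fitting.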

LOC_OS01G02750-cb003 = system: LOC_OS01G02750-cb003
How it was run: as §1

LOC_OS01G10900-cb004 = system: LOC_OS01G10900-cb004
How it was run: as §1

LOC_OS01G13800-cb001 = system: LOC_OS01G13800-cb001
How it was run: as §1

LOC_OS01G14860-cb001 = system: LOC_OS01G14860-cb001
How it was run: as §1

LOC_OS01G21960-cb002 = system: LOC_OS01G21960-cb002
How it was run: as §1

LOC_OS01G39600-cb002 = system: LOC_OS01G39600-cb002
How it was run: as §1

LOC_OS01G48390-cb002 = system: LOC_OS01G48390-cb002
How it was run: as §1

LOC_OS01G51400-cb002 = system: LOC_OS01G51400-cb002
How it was run: as §1

LOC_OS01G52050-cb004 = system: T1, LOC_OS01G52050-cb004
T1 sequence (whole entry): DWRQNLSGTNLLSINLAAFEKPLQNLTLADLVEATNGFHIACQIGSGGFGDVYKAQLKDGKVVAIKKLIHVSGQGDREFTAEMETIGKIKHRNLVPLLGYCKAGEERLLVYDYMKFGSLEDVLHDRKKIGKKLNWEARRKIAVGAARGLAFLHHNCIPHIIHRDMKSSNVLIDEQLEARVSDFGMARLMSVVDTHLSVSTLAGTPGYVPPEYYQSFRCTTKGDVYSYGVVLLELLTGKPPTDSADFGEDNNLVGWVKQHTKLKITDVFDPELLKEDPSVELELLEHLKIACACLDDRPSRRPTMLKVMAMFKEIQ
How it was run: as §1

SMILES | thermal shift delta Tm (LOC_OS01G01410-cb001) | thermal shift delta Tm (LOC_OS01G02750-cb003) | thermal shift delta Tm (LOC_OS01G10900-cb004) | thermal shift delta Tm (LOC_OS01G13800-cb001) | thermal shift delta Tm (LOC_OS01G14860-cb001) | thermal shift delta Tm (LOC_OS01G21960-cb002) | thermal shift delta Tm (LOC_OS01G39600-cb002) | thermal shift delta Tm (LOC_OS01G48390-cb002) | thermal shift delta Tm (LOC_OS01G51400-cb002) | thermal shift delta Tm (LOC_OS01G52050-cb004)
O=C1NC(=O)/C(=C/c2ccc3c(c2)OC(F)(F)O3)S1 | 0.72 °C | 0.45 °C | 0.16 °C | 0.44 °C | 0.39 °C | 1.11 °C | 0.17 °C | 0.77 °C | 0.53 °C | 0.79 °C
CC1(C)OCCn2c1nc1c(N3CCOCC3)nc(-c3cnc(N)nc3)nc12 | 2.4 °C | 0.54 °C | 1.05 °C | 0.07 °C | 0.3 °C | 1.06 °C | 0.85 °C | 0.14 °C | 0.12 °C | 0.62 °C
CCS(=O)(=O)Nc1ccc2c(c1)/C(=C(/Nc1ccc(CN3CCCCC3)cc1)c1ccccc1)C(=O)N2 [Hesperadin] | 1.67 °C | 4.74 °C | 0.26 °C | -0.97 °C | 4.63 °C | 3.67 °C | 7.78 °C | 0.03 °C | 0.3 °C | 6.95 °C
Cc1ccccc1CN1C2=NCCN2C(=O)C2=C1CCN(Cc1ccccc1)C2 [TIC10 Analogue] | 0.06 °C | 2.43 °C | 0.31 °C | -0.07 °C | 0.07 °C | 0.85 °C | -3.24 °C | 0.44 °C | 0.5 °C | -0.27 °C
COc1cc(Nc2ncc(F)c(Nc3ccc4c(n3)NC(=O)C(C)(C)O4)n2)cc(OC)c1OC | 0.76 °C | 0.35 °C | 0.54 °C | -0.84 °C | 5.04 °C | 3.95 °C | 4.95 °C | 0.28 °C | 0.41 °C | 7.74 °C
CN(c1ncccc1CNc1nc(Nc2ccc3c(c2)CC(=O)N3)ncc1C(F)(F)F)S(C)(=O)=O | 1.79 °C and 2.31 °C | 3.54 °C and 4.36 °C | 1.71 °C and 2.09 °C | -0.44 °C and -0.69 °C | 4.96 °C and 3.99 °C | 2.13 °C and 2.41 °C | 8.29 °C and 12.3 °C | 2.62 °C and 2.82 °C | 1.29 °C and 1.71 °C | 5.25 °C and 6.24 °C
CC(C)NC[C@@H](C(=O)N1CCN(c2ncnc3c2[C@H](C)C[C@H]3O)CC1)c1ccc(Cl)cc1 [Ipatasertib (GDC-0068)] | 0.15 °C | 0.42 °C | 0.03 °C | 0.07 °C | 0.06 °C | 0.43 °C | 0.77 °C | -0.11 °C | 0.32 °C | 0.26 °C
CO[C@H]1C[C@@H]2CC[C@@H](C)[C@@](O)(O2)C(=O)C(=O)N2CCCC[C@H]2C(=O)O[C@H]([C@H](C)C[C@@H]2CC[C@@H](OCCO)[C@H](OC)C2)CC(=O)[C@H](C)/C=C(\C)[C@@H](O)[C@@H](OC)C(=O)[C@H](C)C[C@H](C)/C=C/C=C/C=C/1C [Everolimus (RAD001)] | 1.13 °C | -1.72 °C | 0.03 °C | 0.16 °C | -0.41 °C | 0.16 °C | 0.54 °C | 0.33 °C | -0.03 °C | 0.35 °C
CN(C)Cc1cccc(N=C(c2ccccc2)c2c(O)[nH]c3cc(C(=O)N(C)C)ccc23)c1 | -0.17 °C | 0.75 °C | 0.14 °C | 0.49 °C | 0.13 °C | 0.52 °C | 1.05 °C | 1.46 °C | 0.16 °C | 0.77 °C
CN(C)CCOc1ccc(-c2nc(-c3ccncc3)c(-c3ccc4c(c3)CC/C4=N\O)[nH]2)cc1 | 1.77 °C | 0.07 °C | 3.19 °C | 0.05 °C | 0.42 °C | -0.07 °C | 0.16 °C | 1.16 °C | 0.46 °C | 0.22 °C
O=C(Nc1cc(C(F)(F)F)cc(C(F)(F)F)c1)c1cc(Cl)ccc1O | 1.21 °C | 2.23 °C | 0.29 °C | 1.37 °C | 1.05 °C | 1.13 °C | 3.34 °C | 1.1 °C | 0.99 °C | 1.75 °C
CC(C)(C)c1cc(NC(=O)Nc2ccc(-c3cn4c(n3)sc3cc(OCCN5CCOCC5)ccc34)cc2)no1 [Quizartinib (AC220)] | -0.06 °C | 0.83 °C | 0.82 °C | 0.79 °C | 0.25 °C | 1.03 °C | 0.27 °C | 0.74 °C | -0.16 °C | 0.84 °C
O=C(c1ccc(/C=C/c2n[nH]c3ccccc23)cc1)N1CCNCC1 | 5.18 °C | 3.06 °C | 1.43 °C | -0.18 °C | 1.8 °C | 2.42 °C | 5.76 °C | 5.36 °C | 1.16 °C | 7.26 °C
CO[C@@H](C)Cn1c(=O)n(C)c2cnc3ccc(-c4cncc(C(C)(C)O)c4)cc3c21 | 0.7 °C | 1.17 °C | 0.3 °C | 0.76 °C | 0.77 °C | 0.72 °C | 0.26 °C | 0.5 °C | 0.38 °C | 1.9 °C
CNC(=O)c1cc(Oc2ccc(NC(=O)Nc3cc(C(C)(C)C)nn3-c3ccc4ncccc4c3)c(F)c2)ccn1 [Rebastinib (DCC-2036)] | 1.21 °C | 0.84 °C | 0.98 °C | 0.38 °C | 7.66 °C | 1.31 °C | 0.57 °C | 1.3 °C | 0.47 °C | 1.95 °C
COc1cc(Nc2c(C#N)cnc3cc(OCCCN4CCN(C)CC4)c(OC)cc23)c(Cl)cc1Cl [Bosutinib (SKI-606)] | 0.89 °C | 0.44 °C | -0.3 °C | 0.52 °C | 0.06 °C | -0.08 °C | -0.04 °C | 0.05 °C | -0.09 °C | 0.17 °C
COc1cc2ncnc(Nc3ccc(Oc4ccccc4)cc3C)c2cc1OC | 0.68 °C | 0.9 °C | 0.3 °C | -0.47 °C | 0.22 °C | 0.26 °C | 0.05 °C | 0.79 °C | 0.08 °C | 2.07 °C
CC(C)NC(=O)COc1cccc(-c2nc(Nc3ccc4[nH]ncc4c3)c3ccccc3n2)c1 | 0.42 °C | 0.09 °C | 0.99 °C | 0.46 °C | 1.95 °C | 1.23 °C | -0.3 °C | 0.33 °C | -0.24 °C | 1.34 °C
